Test results: PubChem BioAssay AID1220 (Sanford-Burnham Center for Chemical Genomics, 2008)
About 1,300 (0.68%) of roughly 190,000 compounds were called active. Rule as the data show it: active = inhibition above about 50%; inactive = the rest. Many of the other results were omitted from the sample, so actives are more common in it than they were.

Target: Mannose-6-phosphate isomerase (Homo sapiens) (UniProt P34949)
Assay: human PMI inhibitors, high substrate, primary screen, biochemical, fluorescence intensity, high mannose 6-phosphate (AID 1220)
Conditions: recombinant PMI enzyme, coupled fluorescence intensity; at 20 µM; stronger effect = higher value

Chain of Mannose-6-phosphate isomerase (Homo sapiens) (P34949 whole entry, looked up): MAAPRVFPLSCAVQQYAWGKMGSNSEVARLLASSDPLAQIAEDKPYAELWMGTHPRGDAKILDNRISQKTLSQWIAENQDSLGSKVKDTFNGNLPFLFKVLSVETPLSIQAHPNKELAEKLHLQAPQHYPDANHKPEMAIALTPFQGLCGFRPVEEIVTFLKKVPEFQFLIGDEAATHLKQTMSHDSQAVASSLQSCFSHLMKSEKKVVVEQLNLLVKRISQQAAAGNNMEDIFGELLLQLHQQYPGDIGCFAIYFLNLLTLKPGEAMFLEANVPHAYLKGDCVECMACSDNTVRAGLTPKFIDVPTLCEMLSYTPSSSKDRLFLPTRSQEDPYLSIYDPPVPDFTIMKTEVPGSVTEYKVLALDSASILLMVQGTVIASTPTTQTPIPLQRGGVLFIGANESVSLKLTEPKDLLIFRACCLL

inhibition, active:
O=C(CC1Nc2cccc3cccc(c23)NC1=O)Nc1ccc(F)cc1 (configuration not stated) 54%, C=CCn1c(=NC(=O)c2ccc(S(=O)(=O)N3CCCc4ccccc43)cc2)sc2cc(S(N)(=O)=O)ccc21 59.2%, O=C(CNc1ccc2ccccc2c1)N/N=C/c1cc2ccccc2nc1Cl 67.5%, Cc1ccc(NCC(=O)N/N=C/c2cc3ccccc3nc2Cl)cc1 57.6%, Cc1ccc(NCC(=O)N/N=C/c2cc(O)ccc2[N+](=O)[O-])cc1 57.6%, Cc1ccc(Nc2nc(-c3c(C)nc4ccccn34)cs2)cc1 57.1%, CCOc1ccc(NC(c2ccccn2)c2oc(CO)cc(=O)c2O)cc1 (configuration not stated) 51.1%, CCOc1cc(NC(=S)NCCCN2CCOCC2)c(OCC)cc1NC(=O)c1cccs1 56.1%, COC(=O)c1ccc(CC(=O)c2c(C)cc(O)cc2O)o1 50.8%, CC(C)/C(=N/Nc1ccccc1[N+](=O)[O-])c1ccccc1 54.4%, Cc1ccc(N=Cc2c(O)ccc3ccccc23)cc1F 51.7%, COc1ccc(/C=N/NC(=O)c2nn(-c3ccccc3)c(=O)c3c(N)scc23)cc1 52.4%

inhibition, inactive:
Cc1ccc(/C=C/C(=O)O)cc1S(=O)(=O)NCCCC(=O)O 0.6%, O=C(CCN1C(=O)C2C3C=CC(C3)C2C1=O)N1CCN(c2ccc([N+](=O)[O-])cc2)CC1 (configuration not stated) 21.6%, CCC(=O)Nc1nc2nc(-c3ccccc3)cc(-c3ccccc3)n2n1 0.3%, Cc1ccc(O)c(NC(=S)NC(=O)/C=C/c2ccco2)c1 -3.9%, Cc1cc(=O)oc2cc(OCc3ccc(C(=O)N4CCN(c5ccccc5)CC4)cc3)ccc12 10.2%, CCC(C)NC(=O)CNC(=S)N(Cc1ccccc1F)C1CCCCC1 (configuration not stated) 6.1%, COc1ccc(NC(=O)CSc2nnc(-c3cccnc3)n2Cc2ccco2)c(OC)c1 8%, c1ccc(OCCN2CCN(Cc3nc(-c4ccc5c(c4)OCO5)no3)CC2)cc1 -4.3%, O=C(CC1Nc2cccc3cccc(c23)NC1=O)Nc1ccccc1 (configuration not stated) 39%, CC(=O)Nc1ccc(NC(=O)CC2Nc3cccc4cccc(c34)NC2=O)cc1 (configuration not stated) -5.1%, Brc1ccc(/C=N/c2nc3ccccc3n2CCN2CCOCC2)cc1 9.4%, C=CCn1c(=NC(=O)c2ccc(S(=O)(=O)N3CCc4ccccc4C3)cc2)sc2cc(S(N)(=O)=O)ccc21 1.8%, C#CCn1c(=NC(=O)c2ccc(S(=O)(=O)N3CCCc4ccccc43)cc2)sc2cc(S(N)(=O)=O)ccc21 20.9%, N/C(=N\OC(=O)Oc1ccccc1)c1cccc([N+](=O)[O-])c1 -8.6%, CCOC(=O)c1cc(NC(=O)Nc2ccccc2OC)c(C)nc1C 6%, CCCCCn1c(N)c(-c2nc3ccccc3o2)c2c([N+](=O)[O-])nn(C)c(=O)c21 -0.9%, Cc1noc2ncnc(Oc3ccccc3Cl)c12 0%, COc1cccc(CN(C)C(=S)Nc2cccc(C)c2)c1 0.1%, O=C(CN1CCOCC1)N/N=C/c1cc2ccccc2nc1Cl 15.9%, O=C(CN1CCCCC1)N/N=C/c1cc2ccccc2nc1Cl -10.7%, Cc1ccc(NCC(=O)N/N=C\c2cccc(O)c2)cc1 18.7%, O=C(COc1cccc(Cl)c1)N/N=C\c1cc2ccccc2nc1Cl -3.2%, Cc1ccccc1OCC(=O)N/N=C/c1cc2ccccc2nc1Cl 9.1%, Cc1ccc(NCC(=O)N/N=C\c2ccc([N+](=O)[O-])o2)cc1 -1.6%, O=C(N/N=C/c1c[nH]c2ccccc12)c1cc(-c2ccccc2)n[nH]1 -2.4%, CCCCN1C(=O)/C(=C/C=C2\Oc3ccccc3N2CC)SC1=S 19.9%, COc1cc(C2C(C#N)=C(C)NC(C)=C2C#N)cc(OC)c1OC 2%, CCOc1ccc(NC(=O)C2CCN(C(=O)NC3CCCCC3)CC2)cc1 -11.9%, c1cncc(CSc2ccc(-c3cccnc3)nn2)c1 -3.2%, CCCN1CCN(c2nc3c([nH]2)c(=N)ncn3CC(O)CO)CC1 (configuration not stated) 2.5%, Cc1cc(NC(=O)CCCC(=O)NCc2cccs2)no1 3.8%, COc1ccc2nc3ccccc3nc2c1NC(=O)c1ccc(Cl)cc1 23%, CCOC(=O)C1CCCN(C(=O)c2cn(CC)c(=O)c3cc(OC)c(OC)cc23)C1 (configuration not stated) -1.3%, Fc1ccc(NCc2cccnc2)cc1 -2%, Cc1ccccc1Nc1nc(N)nc(CN2CCN(Cc3ccc4c(c3)OCO4)CC2)n1 -1.7%, O=C(NCCN1CCOCC1)c1cc2cc(Br)ccc2oc1=O 9.2%, Cn1nnnc1NCc1ccc(Cl)cc1 -7.1%, COc1ccc(C(=O)Oc2c(CN3CCOCC3)cc(Cl)c3cccnc23)cc1 22.5%, CC1=C(C)/C(=N\OC(=O)/C=C/c2ccccc2)C=CC1=O 35.2%, Cc1nnc(Sc2cc(NCCCO)c([N+](=O)[O-])c3nonc23)s1 39.9%, O=C(N/C(=C/c1cccs1)c1nc2ccccc2[nH]1)c1ccccc1 -4.7%, O=C(OC1CCN(c2ncc(C(F)(F)F)cc2Cl)CC1)c1ccc(Cl)cc1 7.7%, COc1ccc(/C=C(\C#N)c2nc3ccc(C)cc3[nH]2)cc1Oc1ccc(C(F)(F)F)cc1[N+](=O)[O-] 1.7%, CCOC(=O)c1nn(-c2ccc(F)cc2)c(C)c1C(C)=O -0.1%, O=C(O)/C(=C\c1ccccc1Cl)c1ccc(S(=O)(=O)N2CCCCC2)s1 -23%, CC(=O)c1ccc(NC(=S)NCc2cccnc2)cc1 -2.6%, O=C(NCCCn1ccnc1)C(Cc1ccc([N+](=O)[O-])cc1)N1C(=O)c2ccccc2C1=O (configuration not stated) -5.8%, COc1ccc(Cl)cc1-n1c(C)ccc1C -6.6%, COc1ccc(Br)cc1CN1CCN(C(=O)c2ccc(OC)c(OC)c2)CC1 2.3%, O=c1[nH]n(-c2ccccc2)c(=O)c2ccccc12 -0.9%, O=C(c1cccc(F)c1F)N1CCCC1 -8.2%, CCOC(=O)C(=O)Nc1ccc([N+](=O)[O-])cc1OC 16.8%, COc1ccc(CCn2c(=O)[nH]c3cc(C(=O)NCCc4ccccc4)ccc3c2=O)cc1OC -2.6%, O=c1c2[nH]c3ccccc3c2ncn1Cc1ccccn1 1.8%, Nn1cnnc1SCC(=O)Nc1ccc2c(c1)OCCO2 9.6%
